Laboratory results reported in PubChem BioAssay.
Values joined by “and” are separate entries in the source; they are usually repeats but may differ in a detail not shown here. Equal values may be shown once. Active and inactive are the calls of the source.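 How the source made its calls, unless noted: active means compounds whose cell count with miR-34 switched on is under 0.7 times the count with it off; inactive means the rest.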

Legend:
[1] = viability loss with induced miR-34 in A549 – imaging, A549 dox-inducible miR-34, nuclei and caspase counts, primary screen (AID 1347080); conditions: A549 miR-34 inducible, Hoechst nuclei count, 48 h
[2] = MELAS cybrid and Rieske KO viability enhancers – cell-based, MELAS cybrids, Rieske KO mouse fibroblasts, CellTiter-Glo, primary screen (AID 1508586;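 active means mean z-score across replicates of 1.96 or higher in either the MELAS or the Rieske mutant cell line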;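 further: z relative to plate mean and SD of compound and empty wells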); conditions: low glucose
[3] = stronger effect = lower value, cell number ratio, induced over uninduced
[4] = measured here: relative caspase fold change +Dox/-Dox
[5] = measured here: total cells with miR-34 induction, stronger effect = lower value
[6] = measured here: total cells without miR-34 induction
[7] = MELAS cybrid survival, CellTiter-Glo 48 h, stronger effect = higher value
[8] = Rieske KO mouse fibroblast survival, CellTiter-Glo 72 h
Further: test concentration not given here.

Structure (SMILES)	fold change [1, 3]	fold change [1, 4]	cell count [1, 5]	cell count [1, 6]	z-score [2, 7]	z-score [2, 8]
CCc1cccc2c3c([nH]c12)[C@](CC)(CC(=O)O)OCC3	0.926 (inactive)	0.786	7980	8620	-0.475 (inactive)	-0.00521
CC(C=CC1=C(C)CCCC1(C)C)=CC=CC(C)=CC(=O)O	0.957 (inactive) and 0.887 (inactive)	0.963 and 0.861	6860 and 8040	7170 and 9070	-0.296 (inactive) and 0.176 (inactive)	0.231 and 0.975
COc1cc(=C2C=c3ccccc3=N2)[nH]c1=Cc1[nH]c(C)cc1C	1.1 (inactive)	0.895	1770	1620	2.25 (active)	-2.31
O=C(C=Cc1ccc(CN(CCO)CCc2c[nH]c3ccccc23)cc1)NO	0.866 (inactive)	0.616	944	1090	-0.188 (inactive)	-2.63
CCN(C)C(=O)Oc1cccc(C(C)N(C)C)c1 (stereo not drawn)	0.91 (inactive)	0.79	8110	8910	-0.173 (inactive)	0.451
CC1C[C@@H]2[C@@H](C(O)C[C@@]3(C)[C@H]2CC[C@@]3(O)C(=O)CO)[C@@]2(C)C=CC(=O)C=C12 (stereo partly drawn)	0.787 (inactive)	1.42	5500	6980	-0.489 (inactive)	-0.516
Cc1ccc(-c2c(-c3nn(C)c4ncnc(N5CCC(N6CCCCC6)C5)c34)cnn2C)cc1 (stereo not drawn)	0.989 (inactive)	0.458	8040	8120	-0.254 (inactive)	-0.0628
CN1CCN(C(=O)c2cc3cc(Cl)ccc3[nH]2)CC1	1 (inactive)	0.614	8330	8310	-0.282 (inactive)	-0.0205
O=C1CC(=O)c2c(Cl)c(Cl)c(Cl)c(Cl)c21	1.01 (inactive)	0.472	8430	8350	-0.354 (inactive)	-0.295
C[C@]12CC[C@H]3c4ccc(O)cc4CC[C@H]3[C@@H]1CC(O)C2O (stereo partly drawn)	0.884 (inactive)	0.677	8910	10100	-0.421 (inactive)	-0.251
CCC(=O)OCC(=O)[C@]1(OC(=O)CC)C(C)C[C@H]2[C@@H]3CCC4=CC(=O)C=C[C@]4(C)[C@]3(Cl)C(O)C[C@@]21C (stereo partly drawn)	0.952 (inactive)	0.747	5950	6250	-0.503 (inactive)	-0.134
COc1cc(F)c(C(C)C)cc1-c1ccc(C(F)(F)F)cc1CN1C(=O)OC(c2cc(C(F)(F)F)cc(C(F)(F)F)c2)C1C (stereo not drawn)	0.899 (inactive)	0.917	8290	9220	-0.143 (inactive)	0.372
CC(CCC(=O)O)[C@H]1CC[C@H]2[C@@H]3C(O)C[C@@H]4CC(O)CC[C@]4(C)[C@@H]3CC[C@]12C (stereo partly drawn)	0.91 (inactive)	1.28	8880	9760	-0.306 (inactive)	0.756
Cc1ccc(S(=O)(=O)n2c(N)nc3ccccc32)cc1	1.01 (inactive)	0.588	6490	6440	-0.425 (inactive)	-0.074
O=C(Nc1ccccc1)N1CCN(c2nc(-c3ccccc3)ns2)CC1	1.02 (inactive)	0.483	7250	7080	-0.215 (inactive)	0.0401
CCOc1nc2cccc(C(=O)O)c2n1Cc1ccc(-c2ccccc2-c2noc(=O)[nH]2)cc1	0.988 (inactive)	0.55	8580	8680	-0.267 (inactive)	-0.0268
CC(=CC(=O)Nc1ccccc1C(=O)O)c1ccc2ccccc2c1	0.983 (inactive)	1.42	7300	7430	-0.436 (inactive)	0.934
OCC(CO)NC1C[C@@](O)(CO)C(O)C(O)C1O (stereo partly drawn)	0.838 (inactive)	1.1	8490	10100	-0.052 (inactive)	-0.122
CCn1cc(NC(=S)Nc2cc(Cl)ccc2OC)c(C(N)=O)n1	0.929 (inactive)	0.479	8480	9130	-0.357 (inactive)	0.0626
CC(=O)[C@H]1CC[C@H]2[C@@H]3C=CC4=CC(=O)CC[C@@]4(C)[C@H]3CC[C@]12C	0.894 (inactive)	0.952	7680	8580	-0.0223 (inactive)	-0.212
O=C(NN=Cc1ccc([N+](=O)[O-])o1)c1ccc(O)cc1	1.02 (inactive)	0.454	8470	8320	-0.586 (inactive)	-0.436
O=C1NC(=O)C(=Cc2ccc(-c3ccc(F)cc3)o2)S1	0.882 (inactive)	0.688	8240	9340	-0.386 (inactive)	0.141
O=CC(O)C(O)C(O)C(O)CO (stereo not drawn)	0.892 (inactive)	0.805	8030	9000	-0.158 (inactive)	-0.000567
OC1CO[C@H]2C(O)CO[C@H]12 (stereo partly drawn)	0.905 (inactive)	0.942	8830	9750	-0.254 (inactive)	-0.154

Structure (SMILES)	fold change [1, 3]	fold change [1, 4]	cell count [1, 5]	cell count [1, 6]	z-score [2, 7]	z-score [2, 8]
COC1=C2CC(C)CC(OC)C(O)C(C)C=C(C)C(OC(N)=O)C(OC)C=CC=C(C)C(=O)NC(=CC1=O)C2=O (stereo not drawn)	0.91 (inactive)	1.01	3230	3550	2.85 (active)	-2.42
O=C(OC1C[N+]2(CCCOc3ccccc3)CCC1CC2)C(O)(c1cccs1)c1cccs1 (stereo not drawn)	0.946 (inactive)	1.31	8940	9450	-0.202 (inactive)	-0.179
O=C(C=Cc1ccccc1)NC(NC(=S)Nc1ccc(Cl)cc1)C(Cl)(Cl)Cl (stereo not drawn)	0.995 (inactive)	0.524	2510	2520	-0.431 (inactive)	-0.459
CC(NC(=O)Cc1cc(F)cc(F)c1)C(=O)NC1C(=O)N(C)c2ccccc2-c2ccccc21 (stereo not drawn)	0.913 (inactive)	0.674	8480	9280	-0.38 (inactive)	1.69
COc1c(C)c(C(=O)c2ccc(N)c(C(=O)O)c2)n2ccccc12	0.908 (inactive)	0.344	7600	8370	0.355 (inactive)	-2.17
Cc1cc(CS(=O)(=O)c2ccccc2)cc(OCc2ccc(CN3CCCC3CO)cc2)c1 (stereo not drawn)	0.932 (inactive)	0.28	7820	8380	0.0407 (inactive)	0.831
NC(=O)c1noc(C(CCCC2CCCCC2)CC(=O)NO)n1 (stereo not drawn)	0.791 (inactive)	1.15	6790	8580	-0.42 (inactive)	-1.85
CCOc1ccc(Cc2cc(C3OC(CO)C(O)C(O)C3O)ccc2Cl)cc1 (stereo not drawn)	0.916 (inactive)	0.801	7650	8340	0.52 (inactive)	-0.097
COc1ccc(C2CC(=O)c3c(O)cc(O)cc3O2)cc1O (stereo not drawn)	0.926 (inactive)	0.807	9010	9730	-0.233 (inactive)	0.0902
CCc1ccc(C=C2SC(=S)NC2=O)cc1	0.911 (inactive)	0.424	7750	8500	-0.119 (inactive)	0.267
O=C(O)C(Cc1ccccc1[N+](=O)[O-])=NNC1=NC(c2ccc(Cl)c(Cl)c2)CS1 (stereo not drawn)	0.88 (inactive)	0.284	6240	7100	-0.273 (inactive)	0.221
CCCCc1nc2cc(C=CC(=O)NO)ccc2n1CCN(CC)CC	1.12 (inactive)	0.731	1070	951	0.665 (inactive)	-0.474
N#Cc1c(Oc2ccc(F)c(NC(=O)Cc3cccc(C(F)(F)F)c3)c2)ccc2nc(NC(=O)C3CC3)sc12	1.2 (inactive)	0.284	2200	1840	-0.453 (inactive)	0.158
Cc1cc(C(N)=O)ccc1-n1c(CCC(=O)O)ccc1-c1ccc(-n2ccnc2)cc1	0.953 (inactive)	0.396	9360	9820	-0.283 (inactive)	0.463
NC1(C(=O)NC(CCO)c2ccc(Cl)cc2)CCN(c2ncnc3[nH]ccc23)CC1 (stereo not drawn)	1.01 (inactive)	0.36	7310	7200	-0.334 (inactive)	-0.0673
C[C@@]12C(=O)N(c3ccc(C(=O)Nc4cccc5cccnc45)cc3)C(=O)[C@@H]1C1C=CC2C1 (stereo partly drawn)	1.75 (inactive)	0.793	7280	4160	0.0501 (inactive)	-0.119
Brc1ccc(C2CN3CCSC3=N2)cc1 (stereo not drawn)	0.957 (inactive)	0.301	9050	9460	-0.426 (inactive)	-0.0963
C[C@]1(C(=O)Nc2ccc(F)nc2)CCCN1c1nc(Nc2cc(C3CC3)[nH]n2)c2cccn2n1	1.01 (inactive)	0.776	2100	2080	-0.348 (inactive)	-2.24
CC1CC(=O)NN=C1c1ccc(NN=C(C#N)C#N)cc1 (stereo not drawn)	0.851 (inactive)	1.15	8280	9730	-0.305 (inactive)	-0.733
CNC(=O)c1cccc(-c2ccc3c(N4CCOCC4C)nc(N4CCOCC4C)nc3n2)c1 (stereo not drawn)	1 (inactive)	0.416	3420	3410	3.83 (active)	-2.15
Nc1nc(Cl)nc2c1ncn2C1OC(CO)C(O)C1F (stereo not drawn)	1.03 (inactive)	0.719	1700	1650	0.651 (inactive)	-0.114
CC(C)C1C(=O)NC(CCCN=C(N)N)C(=O)NCC(=O)NC(CC(=O)O)C(=O)NC(Cc2ccccc2)C(=O)N1C (stereo not drawn)	0.841 (inactive)	0.758	304	361	0.703 (inactive)	-0.232
CN1[C@@H]2CC(OC(=O)C(CO)c3ccccc3)C[C@H]1[C@@H]1O[C@H]12 (stereo partly drawn)	0.946 (inactive)	0.844	9480	10000	-0.356 (inactive)	0.736
C=C1C(=CC=C2CCC[C@]3(C)C(C(C)CCCC(C)(C)O)CC[C@@H]23)CC(O)CC1O (stereo partly drawn)	0.915 (inactive)	1.06	6550	7160	-0.468 (inactive)	0.543
